Bioassay records from PubChem.
NPC1 prom act: activates the NPC1 promoter; 2.4% of 320,000 active; Potency, µM (titrated, usually from 9.22 µM), without a hit: at the top dose activation, usual class: activators; Huh7 NPC1 promoter luciferase reporter, 24 h; also: % of control where 0% means no effect; nearly all actives have a fitted effect of over 60% in size
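Luminescence from an NPC1 promoter-driven luciferase reporter in stably transfected Huh7 cells was measured after 24 h compound treatment at 37 °C, followed by 10 min ambient incubation with luciferase detection reagent.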
KinaseGlo FLuc: Kinase-Glo luciferase inhibition (counter-screen). 0.28% of 200,000 active. Q27757. Potency, µM (series often up to 38.3 µM), for the others: at the highest dose activity change, negative = inhibition, usual class: inhibitors. Kinase-Glo luciferase, ATP luminescence, 8 min; also: % is scaled to controls: 0 for no effect and ±100 for the full control effect; nearly all actives have a fitted effect of over 60% in size
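Recombinant Kinase-Glo luciferase, 10 uM ATP (linear range), luciferin; imidazole pH 7.2 / KCl / MgCl2 / Tween / BSA buffer; 8 min RT; luminescence.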
ELG1 genotoxic: induces genotoxicity in HEK293T cells with luciferase-tagged ELG1; AID 504466; Potency, µM (series often up to 46 µM), for inactives: at the top dose activity change, positive = activation, hits mostly activators; 1.3% of 330,000 active; HEK293T ELG1-luciferase reporter, luminescence, 16 h; also: % of control where 0% means no effect; nearly all actives have a fitted effect of over 60% in size
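DMSO vehicle served as control against compound-treated ELG1-luciferase HEK293T cells; exposure lasted 16 hr at 37 °C and 5% CO2, followed by ONE-Glo luminescence detection after 30 min.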
Rab9 prom act: activates the Rab9 promoter. AID 485297. Potency, µM (highest dose often 9.22 µM), for inactives: top-dose activation, negative = inhibition, most hits filed as activators. Huh7 Rab9 promoter-luciferase reporter, luminescence, 24 h. 2.8% of 320,000 active; also: % of control where 0% means no effect; nearly all actives have a fitted effect of over 60% in size
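Stable Rab9-luc Huh7, 1500 cells/well, 2 h settle; cmpd in DMSO, 24 h, 37 °C/5% CO2; luciferase reagent 10 min RT; luminescence.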
SMN2 splice enh: increases expression of the SMN2 splice variant | 2.8% of 210,000 active | HEK293 SMN2-luciferase splicing reporter, luminescence, 30-36 h | AID 1458 | Potency, µM (highest dose often 46.1 µM), for the others: at the highest dose activity change, positive = activation, usual class: activators; also: % of control where 0% means no effect; nearly all actives have a fitted effect of over 55% in size
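HEK293 cells carry an SMN2 […]–luciferase reporter in which exon 7 inclusion puts luciferase in frame. Cells were plated 10-12 h before compound addition, then incubated 30-36 h at 37C. ONE-Glo luminescence was read; sodium butyrate at 4.5 mM final served as control.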
FLuc modulator: inhibits or activates purified firefly luciferase, miR-21 counter-screen | purified FLuc, Km substrates, luminescence inhibition | P08659 | Potency, µM (top dose mostly 57.5 µM), for the others: at the highest dose activity change, negative = inhibition, hits mostly inhibitors | 6.9% of 360,000 active;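 also: plate controls were vehicle for no effect and reference inhibitor for full effect; nearly all actives have a fitted effect of over 55% in size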
Target sequence (P08659 whole entry, looked up): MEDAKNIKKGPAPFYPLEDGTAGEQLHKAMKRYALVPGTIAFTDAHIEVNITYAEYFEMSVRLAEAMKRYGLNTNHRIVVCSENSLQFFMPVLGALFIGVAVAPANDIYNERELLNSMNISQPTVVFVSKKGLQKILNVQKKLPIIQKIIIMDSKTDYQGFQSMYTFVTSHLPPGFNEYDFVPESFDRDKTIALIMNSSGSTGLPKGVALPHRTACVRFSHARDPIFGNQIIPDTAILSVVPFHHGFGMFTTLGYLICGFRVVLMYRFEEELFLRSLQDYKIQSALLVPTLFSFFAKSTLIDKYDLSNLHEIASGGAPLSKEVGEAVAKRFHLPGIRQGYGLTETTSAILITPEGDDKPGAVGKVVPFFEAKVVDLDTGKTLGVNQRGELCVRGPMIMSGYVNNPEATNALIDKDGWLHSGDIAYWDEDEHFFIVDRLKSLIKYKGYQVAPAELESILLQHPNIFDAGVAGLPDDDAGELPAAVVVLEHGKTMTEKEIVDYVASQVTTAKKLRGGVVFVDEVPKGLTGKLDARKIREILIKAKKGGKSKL
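Purified P. pyralis luciferase, 10 nM final, with Km-level 10 uM D-luciferin and 10 uM ATP in 50 mM Tris acetate pH 7.5, 10 mM Mg acetate, 0.01% Tween-20, 0.05% BSA; 6-point qHTS titration about 60 µM downward; luminescence read.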
* marks the source's active call; other numbers are inactive results; ? = inconclusive; / = no result shown; [ ] = another dose, or the depositor's remark. Most compounds without a hit are left out; they make up all but 7.5% or so of the library. Calls follow the shape of the dose curve; as a rule, active = well fitted curve in the direction sought with a large enough effect; inconclusive = small, poorly fitted or top-dose-only effect, or another doubt; inactive = no such curve, though single readings can be large; an effect the other way counts as inactive or inconclusive. Potency is read from the fitted curve at half-maximal effect.

SMILES	NPC1 prom act	KinaseGlo FLuc	ELG1 genotoxic	Rab9 prom act	SMN2 splice enh	FLuc modulator
Cc1ccc(/C=C/c2nnc(-c3cccs3)o2)cc1	0.355µM*	-5.9%	?	0.891µM*	10µM*	1.69µM*
O=[N+]([O-])c1cc([N+](=O)[O-])c(Oc2cc(Cl)cc(Cl)c2)cc1NN1CCCCC1	-1.9%	/	?	-3.8%	/	0.4%
COc1ccccc1C(=O)Nc1cc2ccccc2oc1=O	5.62µM*	-17.1%	2.82µM*	3.98µM*	?	?
O=C(NCc1ccco1)C(=O)NCC1OCCCN1S(=O)(=O)c1ccccc1 (stereo not given)	-1.4%	-2.2%	0.6%	2.5%	11.1%	-0.3%
COc1ccc(N2C(=O)CSC23C(=O)N(CC(=O)NCCc2ccccc2)c2ccccc23)cc1 (stereo not given)	/	/	/	/	/	5.3%
CCOc1ccc(NC(=O)CSc2nnnn2C2CCCC2)cc1	-1.6%	/	-4.1%	4.4%	/	2.3%
O=C(N=C1SC2CS(=O)(=O)CC2N1c1ccc(F)cc1F)C1CC1 (stereo not given)	-0.3%	/	-0.5%	1.7%	/	1.6%
Cc1cc(C(=O)Nc2ccc3c(c2)OCO3)no1	-0.2%	/	-19.5%	0.6%	/	-4.7%
COc1cc(/C=C/c2ccc3cccc(O)c3n2)ccc1O	?	/	16.4µM*	3.16µM*	/	6.75µM*
COc1ccc2nc(NC(=O)c3sc4nc(C)cc(C)c4c3N)sc2c1	?	/	?	?	/	0.12µM*
c1ccc2sc(NN=C3CCCCCC3)nc2c1	0.355µM*	-10.6%	0.461µM*	0.224µM*	4.47µM*	0.338µM*
O=C(Nc1cccc(NC(=O)c2cccs2)c1)c1ccc2c(c1)OCO2	9.7%	1.0%	-2.3%	7.4%	28.2%	15.1µM*
CCc1ccc(NC(=O)c2ccc3c(O)c(S(=O)(=O)c4ccc(Cl)cc4)c(=O)[nH]c3c2)cc1	/	/	/	/	/	7.57µM*
CCC(C(=O)Nc1ccsc1C(=O)OC)c1ccccc1 (stereo not given)	-4.1%	3.3%	-6.0%	-10.5%	-14.7%	1.5%
CSc1ccc(CNc2ccc(C)cc2)cc1	3.55µM*	-1.4%	?	3.98µM*	-5.3%	9.53µM*
O=C(CN1C(=O)S/C(=C\c2ccccc2F)C1=O)NC1C=CS(=O)(=O)C1 (stereo not given)	-6.8%	/	-0.3%	21.5%	/	7.2%
NC(=O)[C@@H]1CCCN1Cc1c(C(=O)N2CCc3ccccc3C2)nc2ccc(Cl)cn12	-5.6%	/	-2.9%	2.7%	/	2.2%
CCc1ccc(-c2cn3nc(C)c(C)nc3n2)cc1	0.0891µM*	-4.0%	0.1%	?	-17.8%	0.379µM*
S=C(NCCCN1CCOCC1)Nc1ccc(-c2nc3ccccc3[nH]2)cc1	21.2%	-1.8%	-1.1%	27.3%	-14.4%	?
Clc1ccccc1-c1ncc(-c2ccccc2)o1	2.51µM*	/	4.61µM*	2.82µM*	/	1.35µM*
Cc1cc(C)c(S(=O)(=O)N2CCOC2CNC(=O)C(=O)NCCCN2CCOCC2)c(C)c1 (stereo not given)	2.51µM*	/	?	1.41µM*	/	8.49µM*
COc1ccc(-n2nc(C(=O)NCC(=O)N3CC(C)CC(C)C3)c3ccccc3c2=O)cc1 (stereo not given)	-0.7%	/	-22.0%	1.6%	/	19µM*
N#C/C(=C/c1ccc(Sc2nc3ccccc3[nH]2)o1)c1cccc(F)c1	3.1%	2.2%	-1.3%	7.9%	-53.6%	-1.9%
O=C(Nc1ccc(NC(=O)c2cccs2)cc1)c1ccc2c(c1)OCO2	-8.5%	/	?	-9.3%	/	1.9%
CCOc1cccc(/C=C/c2ccc3cccc(O)c3n2)c1O	?	/	23.1µM*	?	/	5.36µM*
SMILES	NPC1 prom act	KinaseGlo FLuc	ELG1 genotoxic	Rab9 prom act	SMN2 splice enh	FLuc modulator
Cc1nc(NC(=O)/C=C/c2ccccc2)sc1C(=O)N(C)C	24.0%	3.5%	16.1%	?	41.3%	13.5µM*
O=C(CSc1ccc(-c2nc3ccccc3[nH]2)cn1)Nc1ccc(S(=O)(=O)NC2CC2)cc1	-0.6%	-5.5%	0.5%	2.2%	44.1%	1.51µM*
O=C(Nc1ccc(-c2n[nH]c(=S)o2)cc1)c1ccccc1Cl	18.9%	/	10.6%	22.1%	/	10.7µM*
COc1ccc2c(Cl)c(C(=O)NCCCn3ccnc3)sc2c1Cl	-5.3%	-5.8%	?	0.3%	-30.8%	4.5%
O=C(C1CCCN1S(=O)(=O)c1cccc2nsnc12)N1CCCCCC1 (stereo not given)	0.5%	/	3.4%	-2.5%	/	5.9%
COc1ccc2c(c1)c1c(c(=O)n(CCc3ccccc3)c(=O)n1Cc1ccccc1)n2C	/	/	/	/	/	-0.2%
O=C(Nc1nc(-c2ccccn2)cs1)C1CC1	?	0.2%	0.3%	?	?	?
CSc1nsc2nc(=O)c(/C=C3\C(C)=Nc4ccccc43)c(N)n12	8.6%	1.0%	-5.2%	22.5%	7.4%	15.1µM*
COc1ccc(-c2csc(COC(=O)C(C)(C)C)n2)cc1	23.9%	/	5.7%	?	/	2.39µM*
CC(/C=N/NC(=O)c1cccc([N+](=O)[O-])c1)=C\c1ccccc1	?	-12.0%	8.9%	21.1%	-1.8%	-13.5%
O=C(COC(=O)c1cccnc1Cl)c1ccc(OC(F)F)cc1	-0.8%	-15.3%	0.3%	8.0%	1.4%	5.36µM*
Cc1ccc2nc(SCC(=O)c3ccc4c(c3)OCO4)[nH]c2c1	9.4%	-1.4%	6.1%	5.1%	-7.1%	?
CCC(C)(C)NC(=O)CN(C(=O)CCC(=O)Nc1nccs1)c1ccccc1C	-4.1%	/	-1.1%	0.4%	/	4.2%
CC(C)(C)c1ccc(C(=O)NCCCNC(=O)c2cccnc2)cc1	24.7%	/	21.4%	?	/	16.9µM*
O=C(Nc1cccnc1)c1cc(-c2ccc(Cl)cc2Cl)on1	3.98µM*	/	?	?	/	0.379µM*
CCC[C@H](Sc1nc(N)nc2nc[nH]c12)C(=O)O	/	-0.1%[7.66 µM]	/	/	-4.2%[9.22 µM]	/
Cc1ccc(-c2c(C(=O)N3CCN(c4ccc(F)cc4)CC3)oc(=O)c3ccccc23)cc1	/	/	/	/	-9.0%	-1.7%
O=C(CSc1nc2c(c(=O)[nH]1)CCC2)Nc1cccc(O)c1	/	/	/	/	/	4.4%
O=C(NCC(F)(F)F)Nc1cccnc1	-6.6%	-0.4%	1.3%	7.1%	-10.5%	-1.3%
COC(=O)C1(C(C)=O)CC2=CC[C@@H]3C(=O)N(c4ccccc4)C(=O)[C@@H]3[C@@H]2Cc2ccccc2[C@@H]1C[N+](=O)[O-] (stereo not given in full)	/	-4.8%	/	/	5.5%	/
Cn1ccc2cc3c(cc21)CCN3C(=O)Nc1cccnc1	3.66µM*	-3.1%	?	3.16µM*	?	6.01µM*
